Test results taken from article PMC7819943, “Rice protein-binding microarrays: a tool to detect cis-acting elements near promoter regions in rice”.
Over roughly 39,000 sequences, “fluorescence intensity (a.u.)” has its median near 4,300; the highest 2% begin near 39,000. This excerpt belongs to a sample that is enriched for the highest values.

biological target: T1, OsSMF1 (Oryza sativa, UniProt Q6ZLB0 1-436); experiment: protein-binding microarray (RPBM); PBS, 2% BSA, 51.3 ng/ul salmon testes DNA, 50 uM zinc acetate, 200 nM TF, 25 C, 1 h; high values mean tight binding; conditions: protein: recombinant; tags: N-terminal polyhistidine and DsRed monomer fusion (pET32a); chain copies: 2; label: CyDye5-dUTP incorporated in the synthesized complementary strand; 3' TTTTT single-stranded linker to array surface; dsDNA, one strand shown
T1 sequence: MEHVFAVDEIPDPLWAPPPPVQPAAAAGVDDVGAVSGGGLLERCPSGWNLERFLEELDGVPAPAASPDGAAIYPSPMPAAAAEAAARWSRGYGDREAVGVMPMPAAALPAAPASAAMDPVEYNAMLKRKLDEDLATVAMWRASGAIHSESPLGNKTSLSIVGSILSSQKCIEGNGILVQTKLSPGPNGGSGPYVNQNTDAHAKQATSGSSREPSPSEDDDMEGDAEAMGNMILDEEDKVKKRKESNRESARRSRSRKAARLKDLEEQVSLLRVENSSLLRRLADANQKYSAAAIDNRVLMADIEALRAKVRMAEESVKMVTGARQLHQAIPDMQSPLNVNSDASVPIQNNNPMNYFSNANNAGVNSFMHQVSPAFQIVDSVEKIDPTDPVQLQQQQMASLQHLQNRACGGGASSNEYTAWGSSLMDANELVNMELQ
Summary of the method: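 Binding signal is defined as the fluorescence intensity of each feature in arbitrary units, read on an Axon 4000B scanner. Transcription factors with N-terminal polyhistidine and DsRed fusions came from E. coli BL21-CodonPlus and were purified on Ni–NTA. They were incubated at 200 nM for 1 h at 25 °C on a custom Agilent array that had been made double-stranded with Cy5-dUTP, with 50 µM zinc acetate present, and the array was washed.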

First: GAACGATGACGGCGCGATGGCCGCCGCCGTGGCGCGGACGCGGAGTCACCTAGTGCAG
Second: CAAGGCGGCCCAACCATCTTCGAAATGCGGCCCATGACGACGGAGTCACCTAGTGCAG
The binding signal of the first is lower: 3210 fluorescence intensity (a.u.) for the first, 39100 fluorescence intensity (a.u.) for the second.

Going from “GCGCCGCCGGCGCCGCGGCGCGGCCGATGACCACGCCGGACGGAGTCACCTAGTGCAG” to “TATCATACAAATGACGACACCACACAAACGGCGGCCCAAGCGGAGTCACCTAGTGCAG”, the binding signal rises from 3490 fluorescence intensity (a.u.) to 4320 fluorescence intensity (a.u.).

Compared with “GTGTTCGACGAAATGCCAACAAGGAACGTGGTGGCGTGGACGGAGTCACCTAGTGCAG”, “ACGGACGGGCGTCGGCGCGGGCGATGACGGACTGACGACGCGGAGTCACCTAGTGCAG” is lower in binding signal: 3500 fluorescence intensity (a.u.) for the first, 3490 fluorescence intensity (a.u.) for the second.

First: CGCGCGCGCCGCCGCCGGTCGGTAACGACGGCGACGATGACGGAGTCACCTAGTGCAG
Second: TCCCCTTCTTCACCGATGCGGCGATGCGCGCGCCTTCTTCCGGAGTCACCTAGTGCAG
The binding signal of the first is higher: 65500 fluorescence intensity (a.u.) for the first, 27500 fluorescence intensity (a.u.) for the second.

Going from “CCCACGGCGCAACGATGACGATGACGATGCCCTTCCGGCGCGGAGTCACCTAGTGCAG” to “CCATCCACCATTCACTTTCCCACCTACCTCCACTATTTATCGGAGTCACCTAGTGCAG”, the binding signal falls from 46900 fluorescence intensity (a.u.) to 3430 fluorescence intensity (a.u.).

First: AATAATGGGCTGAAAATATGTGACGCGAGGCGAGGGTCCCCGGAGTCACCTAGTGCAG
Second: CGCCAACACGACGCTGTGCCGTGGCGCGCCGACAATCATCCGGAGTCACCTAGTGCAG
The binding signal of the first is lower: 3260 fluorescence intensity (a.u.) for the first, 3600 fluorescence intensity (a.u.) for the second.

First: ACATGCCGCTAGGAAATATCCCATCCGGTGCCTGTCTAGACGGAGTCACCTAGTGCAG
Second: TTGCCGGTACTTTGGTACGTCATCCGTGTATAAGTCGGTTCGGAGTCACCTAGTGCAG
The binding signal of the first is lower: 3150 fluorescence intensity (a.u.) for the first, 5840 fluorescence intensity (a.u.) for the second.

Going from “TCCGCGGCTCCGCGCTCTCCCCTCGCCGGTGTCACCGCTCCGGAGTCACCTAGTGCAG” to “GTGTTCCGCAGCGGCCGGGAGACGCGCCGGCTTGTCCCCTCGGAGTCACCTAGTGCAG”, the binding signal rises from 3390 fluorescence intensity (a.u.) to 42300 fluorescence intensity (a.u.).

Going from “CTTGTGGCCGGCGCAGCCGCCGCACCCCTCCGACGTGTTCCGGAGTCACCTAGTGCAG” to “CTAACCACGCCCGCCACGTACGCCGCCTCTGGGACCCCGACGGAGTCACCTAGTGCAG”, the binding signal rises from 5380 fluorescence intensity (a.u.) to 5440 fluorescence intensity (a.u.).

Going from “GCAGCATCTGTGATCTCTCAGTGGGACCCACGTGTCATTGCGGAGTCACCTAGTGCAG” to “CCCTGTCCTGAAACGCCGTGACGGCTTCTCCTTCTCCCTCCGGAGTCACCTAGTGCAG”, the binding signal rises from 5010 fluorescence intensity (a.u.) to 8960 fluorescence intensity (a.u.).

First: GTACTCCGTACTAGTAGTGGCACTCAATGTTCGGTATCTGCGGAGTCACCTAGTGCAG
Second: GTCAGTGGCTCAGTGCCACCCGTAGTGTACTGCCACTCCGCGGAGTCACCTAGTGCAG
The binding signal of the first is higher: 50200 fluorescence intensity (a.u.) for the first, 3370 fluorescence intensity (a.u.) for the second.

Going from “CATATATATCTGACTAAAACGGTATATGTTGCACGTAGTGCGGAGTCACCTAGTGCAG” to “ATACTATGTTAATTTGTCTGTGTCCTAATGACGCACCATACGGAGTCACCTAGTGCAG”, the binding signal rises from 3360 fluorescence intensity (a.u.) to 4820 fluorescence intensity (a.u.).

First: TTTACTGTAGCACCACATTGTCAAATTATGACGTAATTAGCGGAGTCACCTAGTGCAG
Second: AACTTTGTTGTTGATGACGTTTTCAGTTGAAGTCGTTCACCGGAGTCACCTAGTGCAG
The binding signal of the first is lower: 5440 fluorescence intensity (a.u.) for the first, 7120 fluorescence intensity (a.u.) for the second.

Compared with “GGATGATGTGACTTAATAACAGAAGAGAGAAATAATATTACGGAGTCACCTAGTGCAG”, “ATGCTATTATATAAGAGAAAATATAATGATGCTGGCCGTGCGGAGTCACCTAGTGCAG” is lower in binding signal: 40600 fluorescence intensity (a.u.) for the first, 3240 fluorescence intensity (a.u.) for the second.

Going from “TGATTATTTGTGAAATAAAATGAGATAAAATGTGATTTTACGGAGTCACCTAGTGCAG” to “TGAACAATGTTACAAATCACTTTATCGGATGAAGAAATGACGGAGTCACCTAGTGCAG”, the binding signal rises from 28600 fluorescence intensity (a.u.) to 46400 fluorescence intensity (a.u.).

First: ATTTGTAAACAATGTTACTATCACTTTATCAGATGAAGAACGGAGTCACCTAGTGCAG
Second: AACGTGCCACTTTACCTGACGTGATGAAACAATATTATCACGGAGTCACCTAGTGCAG
The binding signal of the first is higher: 34600 fluorescence intensity (a.u.) for the first, 3320 fluorescence intensity (a.u.) for the second.

Going from “CCAGGTCCCAGCCAGGGGTTTATTAGCTGATTCAAGACGTCGGAGTCACCTAGTGCAG” to “CTGGACAGGAAGCAAAGCTCCTGACACGCCCAGCCGTCCCCGGAGTCACCTAGTGCAG”, the binding signal falls from 14900 fluorescence intensity (a.u.) to 3220 fluorescence intensity (a.u.).

Going from “ACCGCCATGTAGGTGCCACGTCATCGCCACGTGGAACGAACGGAGTCACCTAGTGCAG” to “CCGGATGACATGATGACACCGCTACCCATTAAGTTTCGTCCGGAGTCACCTAGTGCAG”, the binding signal falls from 32700 fluorescence intensity (a.u.) to 4050 fluorescence intensity (a.u.).

Going from “CTCCTTCCATTTGTACCCACGTCTGCTGTCCATTGACCGGCGGAGTCACCTAGTGCAG” to “TCACCCTGTCCTCGTCACGTCCCATTTTACATCCACCACCCGGAGTCACCTAGTGCAG”, the binding signal falls from 6910 fluorescence intensity (a.u.) to 6570 fluorescence intensity (a.u.).

First: CCCATTGATGCTACAGAGAGTCCACGTCACCCTCGTCTGCCGGAGTCACCTAGTGCAG
Second: AGCTAGTACCTCACATGCATTCATCTTGCTTGCAATCCGTCGGAGTCACCTAGTGCAG
The binding signal of the first is lower: 42800 fluorescence intensity (a.u.) for the first, 45100 fluorescence intensity (a.u.) for the second.

Going from “GCTTGCTTGCTTGCATCCTCCTCACATTCACCACGAGGTTCGGAGTCACCTAGTGCAG” to “GAATCTAGTAGCTTGCATCCTTTACATCTTCTCATCCTGTCGGAGTCACCTAGTGCAG”, the binding signal rises from 3670 fluorescence intensity (a.u.) to 32700 fluorescence intensity (a.u.).
